TSHR antagonist – human thyrotropin receptor antagonism | P16473 | TSHR-expressing cells, TSH-stimulated cAMP HTRF, 2 h; hits give low values | activity change, negative = inhibition, % at 11.5 µM | 330,000 compounds, 0.2% hits;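 active = activity change below a set negative limit, meaning inhibition stronger than a set level, cut at about -70% in these data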
Target sequence (P16473 whole entry, looked up): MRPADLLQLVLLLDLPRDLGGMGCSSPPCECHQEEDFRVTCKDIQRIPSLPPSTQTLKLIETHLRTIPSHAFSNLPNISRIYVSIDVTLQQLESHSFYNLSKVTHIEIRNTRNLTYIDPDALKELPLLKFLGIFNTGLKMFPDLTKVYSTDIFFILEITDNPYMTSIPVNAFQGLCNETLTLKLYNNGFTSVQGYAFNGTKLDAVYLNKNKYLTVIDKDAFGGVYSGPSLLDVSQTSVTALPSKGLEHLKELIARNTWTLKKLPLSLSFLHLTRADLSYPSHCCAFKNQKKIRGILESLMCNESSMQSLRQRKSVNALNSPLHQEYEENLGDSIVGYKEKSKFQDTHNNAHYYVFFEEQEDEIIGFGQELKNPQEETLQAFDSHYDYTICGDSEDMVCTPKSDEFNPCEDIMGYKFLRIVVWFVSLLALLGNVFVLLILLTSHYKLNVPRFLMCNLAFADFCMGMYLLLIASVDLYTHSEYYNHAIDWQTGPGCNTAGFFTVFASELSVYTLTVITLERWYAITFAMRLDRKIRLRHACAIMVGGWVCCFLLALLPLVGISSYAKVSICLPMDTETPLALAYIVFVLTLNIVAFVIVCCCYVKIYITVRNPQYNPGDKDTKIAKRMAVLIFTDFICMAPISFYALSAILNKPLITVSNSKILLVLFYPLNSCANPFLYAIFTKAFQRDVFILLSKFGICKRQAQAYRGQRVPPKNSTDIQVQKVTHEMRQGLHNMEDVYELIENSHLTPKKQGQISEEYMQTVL
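Competitive HTRF cAMP read-out (cryptate anti-cAMP antibody, cAMP-d2; 30 min, room temperature) in freshly harvested TSHR cells. Compounds added before TSH at EC80 (4nM final), followed by 2 hours' incubation at 37 deg C.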
TCR act – activates T cell receptor signaling. Potency, µM (doses to about 9.22 µM), usual class: activators. AID 504894. primary human leukocytes, anti-CD3, IL-2 HTRF, 48 h. 330,000 tested, under 10 active; active = well fitted activation curve with a large enough effect
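IL-2 release read by HTRF sandwich (Eu cryptate donor, d2 acceptor, 665 nm emission) after 48 hr exposure of primary human leukocytes to compound together with anti-CD3 beads in the absence of co-stimulatory signals.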
pAkt inh – inhibitors of Akt phosphorylation; activity change, % for hits at 50 µM; Neuro2A IGF-stimulated pAkt S473 HTRF, 20 min; hits give low values; 360,000 compounds, 0.32% hits; AID 651550; in the data active = activity change below about -80%
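Single-point screen (50 µM final compound) in Neuro2A cells stimulated 20 min with 6 nM IGF at 37 deg C. After lysis, Ser473-phosphorylated Akt read by HTRF (ex 330 nm, em 615/665 nm) as the 665/615 ratio.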
CCT chaperon mod – modulators of cytosolic chaperonin (CCT/TRiC) activity; activity change, % (test concentration not listed), hits read low; 360,000 compounds, 0.3% hits; AID 651819; purified chaperonin ATPase assay, HTRF ADP detection, 30 min; in the data active = activity change below about -30%
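We incubate TRiC, 40 or 20 nM final, with library compounds at 76 uM and 10 uM ATP for 30 min at 37 °C. ADP formed is detected with Transcreener HTRF reagents after 30 min at room temperature.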
Each line names hits and unclear results; the compound was inactive in the other large screens. Shown are actives, neighbours in structure and some others; about 0.74% of the full set was active somewhere.

CN1CCc2nc(NC(=O)c3cccc(S(=O)(=O)N4CCc5ccccc54)c3)sc2C1	CCT chaperon mod -35.1
COc1ccc(CNS(=O)(=O)c2ccc(-n3cccn3)cc2)cc1	none
O=C(CSc1ncccn1)N1CCc2ccccc2C1	none
CC(=O)c1ccc(NC(=O)NC2CCCCCCC2)cc1	none
Nc1c(Cl)cc2c(c1Br)Cc1ccccc1-2	none (no result: TSHR antagonist)
CCOC(=O)c1cc(C(C)(C)C)oc1CNC(=O)c1c(C)oc2c1CCCC2	CCT chaperon mod -53.5
CCC(C)(C)NC(=O)C(c1ccccn1)N(C(=O)c1csnn1)c1ccc(C)cc1 (stereo not given)	CCT chaperon mod -33.9
CC(=O)c1coc2c1cc(O)c1ccccc12	none
O=C(c1ccco1)N1CCN(c2nc3ccccc3n3nnnc23)CC1	none
COc1ccc(NC(=O)c2cc3c(=O)n(C)c4ccccc4c3n2C)cc1OC	CCT chaperon mod -31.6
O=C(c1cccc(Cl)c1)N1CCN(Cc2ccc3c(c2)OCO3)CC1	TSHR antagonist -120.1
CC1=C(C(=O)OCC2CCCO2)C(c2ccc(Cl)c(Cl)c2)NC(=O)N1 (stereo not given)	none
NC(=O)C(=O)O	none (no result: TCR act, pAkt inh, CCT chaperon mod)
Cc1ccccc1-c1nc(CN2CCC(C(=O)NCC3CCCO3)CC2)c(C)o1 (stereo not given)	pAkt inh -118.8%
COC(=O)c1nc2n(n1)C(c1cccc(Cl)c1)C1=C(CC(C)(C)CC1=O)N2 (stereo not given)	none
CCCCN(CCCC)C(=S)N/N=C/c1c(C)[nH]n(-c2ccccc2)c1=O	CCT chaperon mod -88.6
CCOC(=O)C1CCCN(C(=O)c2cc(C#N)cs2)CC1 (stereo not given)	none (no result: TSHR antagonist, TCR act)
CCOC(=O)c1c(C)nc2sc3c(=O)n(-c4ccc(OC)cc4)cnc3c2c1-c1ccc(OC)cc1	pAkt inh -110.6%
COc1ccccc1C1(O)CCN(CC(=O)Nc2nc(-c3ccccc3)cs2)CC1	CCT chaperon mod -45.6
CN(C(=O)COC(=O)c1ccc2c(c1)OCCO2)C1CCCCC1	none
Cn1c(N)c(C(=O)COC(=O)C2CCCC2)c(=O)n(C)c1=O	none
Cc1ccc2nc(-c3cccc(Br)c3)c(Cc3ccccn3)n2c1	none (no result: TSHR antagonist, TCR act)
CCOCc1c(C(=O)NCC(c2ccco2)N2CCCC2)oc2ccccc12 (stereo not given)	none (no result: TSHR antagonist)
COc1ccc(N2C(=O)C(Cl)=C(N(CCO)Cc3ccccc3)C2=O)cc1	pAkt inh -111.6%
CC(=O)NC(c1ccccc1)c1nc(-c2ccc(F)c(Cl)c2)cs1 (stereo not given)	none (no result: TSHR antagonist, TCR act)
CCn1c(CSc2nc3ccccc3s2)nnc1SCC(N)=O	none
O=C(COC(=O)Cc1c(F)cccc1Cl)NCc1ccc2c(c1)OCO2	none
O=C(c1ccc2c(c1)OCO2)N1CCN(S(=O)(=O)c2ccc(Cl)cc2)CC1	TSHR antagonist -96.1
CC(C)(C)NC(=O)C(c1ccc(O)cc1)N(Cc1ccccc1)C(=O)CCC(=O)Nc1nccs1 (stereo not given)	TSHR antagonist -98
C=C(C)Cn1c(CCCNC(=O)CC)nc2ccccc21	none (no result: pAkt inh)
COc1ccccc1NC(=O)Nc1cccc(C(=O)O)c1	CCT chaperon mod -50.2
CN(CC(=O)Nc1ccccc1C(F)(F)F)Cc1c(O)ccc2ccccc12	TSHR antagonist -98.6
CCOC(=O)C(=O)Cc1nc(OCc2ccccc2)cc(OCc2ccccc2)n1	CCT chaperon mod -39 (no result: TSHR antagonist)
c1cncc(-c2nnc3n2N=C(c2cccs2)CS3)c1	pAkt inh -113.9%
CCNC(=O)NC(=O)C(C)Sc1nc2cc(C(=O)OC)ccc2c(=O)n1-c1ccccc1 (stereo not given)	pAkt inh -122%
Cc1cccc(C)c1NC(=O)C(c1ccccc1)N1CCC(c2ccccc2)CC1 (stereo not given)	none (no result: TSHR antagonist, TCR act, CCT chaperon mod)
Nc1ncnc2c1ncn2Cc1ccccc1	none
CC(=O)Nc1ccccc1-c1nn[nH]n1	pAkt inh -101.3%
Cc1ccc2oc3nc(C)c(C(=O)Nc4cccc(C(F)(F)F)c4)cc3c(=O)c2c1	pAkt inh -93.4%
COc1ccc(C2C3=C(CCCC3=O)Nc3nc(SCc4ccccc4)nn32)cc1OC (stereo not given)	CCT chaperon mod -30.6
CC(C)Nc1ccc(Cl)cc1[N+](=O)[O-]	none (no result: TCR act, pAkt inh, CCT chaperon mod)
Cn1nc(C(=O)NCc2ccccc2)c2ccccc2c1=O	none
COc1ccc2nc(Nc3nc(CSc4nnnn4-c4ccccc4)cc(=O)[nH]3)nc(C)c2c1	pAkt inh -120.5%
O=S(=O)(c1ccc(Cl)cc1)N1CCC(N2CCCCCC2)CC1	pAkt inh -119%
CCC(=O)OCCNc1cc(Sc2nc3ccccc3s2)c2nonc2c1[N+](=O)[O-]	TSHR antagonist inconclusive (no result: TCR act)
Cc1cc(C(=O)COc2ccc(F)cc2Br)c(C)n1C1CC1	none
CC(=O)Nc1ccc(SCC(=O)N(CCC#N)c2cc(C)cc(C)c2)cc1	pAkt inh -110%
CN1C(=O)CCC(CCC(=O)O)(c2ccccc2O)C1=O (stereo not given)	none
Cc1c(C)c2ccc(OCC(=O)NC3CCN(Cc4ccccc4)CC3)cc2oc1=O	none
COc1ccc(N2C(=O)C(Cl)=C(N3CCN(Cc4ccccc4)CC3)C2=O)cc1	none
O=C(NC1CCCCC1)c1sc(=S)n2c1[nH]c(=O)c1ccccc12	TSHR antagonist -83.4
COC(=O)c1ccc(NC(=O)N2CCOCC2)cc1	pAkt inh -121%
O=C(O)c1ccc2c(c1)C(=O)N([C@H](Cc1ccc(-c3ccccc3)cc1)C(=O)O)C2=O	none (no result: TCR act, pAkt inh, CCT chaperon mod)
COCCOC(=O)C1=C(C)NC2=C(C(=O)CC(C)(C)C2)C1c1cccnc1 (stereo not given)	pAkt inh -108.0%
Cn1nc([N+](=O)[O-])nc1N1CCOCC1	CCT chaperon mod -44
C[C@@H]1CN([C@@H](C)CO)C(=O)c2cc(N(C)C)ccc2O[C@@H](C)CCCCO[C@@H]1CN(C)Cc1ccc2c(c1)OCO2	none (no result: TSHR antagonist, TCR act)
COc1ccccc1C(=O)COC(=O)/C=C/c1ccccc1	TSHR antagonist -92.8
Cc1noc(C)c1C(=O)Nc1ccccc1N1CCOCC1	CCT chaperon mod -30
Cn1nc(C(=O)NCc2ccccn2)c2ccccc2c1=O	pAkt inh -94% (no result: TCR act)
O=C(NCc1ccco1)c1cc(S(=O)(=O)N2CCOCC2)c(Cl)cc1Cl	CCT chaperon mod -67
Nc1ccc2c(c1Br)Cc1ccccc1-2	CCT chaperon mod -40.8 (no result: TSHR antagonist)
COc1ccc(-c2cnc3c(NC(C)=O)cc(-c4ccc(C(=O)NC5CC5)cc4)cn23)cc1OC	none (no result: TSHR antagonist, TCR act)
CC(=O)Oc1cc2c(C(C)=O)coc2c2ccccc12	pAkt inh -144.4%
C=CCNC(=S)NNc1nc(Nc2ccccc2)nc(N2CCCCC2)n1	none
